Results published in PubChem BioAssay AID606 (Columbia University Molecular Screening Center, 2007).
Fewer than 10 of roughly 52,000 compounds were called active.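 The calls were made as follows: active = IC50 under 40 µM in the dose-response test; inactive = IC50 of 40 µM or more, or never dose-tested.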 Not all results are given here.

target: Tyrosine-protein phosphatase non-receptor type 22 (Homo sapiens) (UniProt Q9Y2R2); experiment: LYP phosphatase inhibitors, primary screen, biochemical, DiFMUP fluorescence, recombinant catalytic domain, 10 µM (AID 606); conditions: at 10 µM, active compounds read high
Sequence (Q9Y2R2 whole entry, looked up, the tested form may be a part): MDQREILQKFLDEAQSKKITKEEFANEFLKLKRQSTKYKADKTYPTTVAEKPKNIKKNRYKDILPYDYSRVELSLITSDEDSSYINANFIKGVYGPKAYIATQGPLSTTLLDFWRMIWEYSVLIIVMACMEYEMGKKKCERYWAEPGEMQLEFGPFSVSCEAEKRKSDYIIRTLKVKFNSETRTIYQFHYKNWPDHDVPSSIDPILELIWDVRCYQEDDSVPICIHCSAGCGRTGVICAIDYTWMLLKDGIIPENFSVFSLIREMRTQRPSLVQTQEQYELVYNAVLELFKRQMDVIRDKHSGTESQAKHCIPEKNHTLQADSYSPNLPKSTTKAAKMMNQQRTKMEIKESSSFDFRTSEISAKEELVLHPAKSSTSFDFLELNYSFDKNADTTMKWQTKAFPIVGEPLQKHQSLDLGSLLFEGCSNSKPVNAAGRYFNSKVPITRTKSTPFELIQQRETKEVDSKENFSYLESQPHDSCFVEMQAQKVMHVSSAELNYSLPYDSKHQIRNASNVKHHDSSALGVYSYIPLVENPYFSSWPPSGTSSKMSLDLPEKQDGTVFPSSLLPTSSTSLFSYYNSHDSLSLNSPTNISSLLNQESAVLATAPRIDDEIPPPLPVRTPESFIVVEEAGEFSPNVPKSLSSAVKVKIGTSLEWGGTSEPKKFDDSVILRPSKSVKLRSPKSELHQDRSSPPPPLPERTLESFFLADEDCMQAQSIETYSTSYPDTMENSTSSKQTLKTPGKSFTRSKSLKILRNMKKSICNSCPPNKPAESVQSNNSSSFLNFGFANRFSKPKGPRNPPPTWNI

inhibition, inactive:
COc1ccccc1-n1c(CNc2c(C)cccc2C)nnc1SCC(=O)N1CCOCC1 19.1%
Cc1ccc(-n2c(N)c(C(=O)N3CCOCC3)sc2=S)cc1 15.3%
O=C1CC(c2ccc3c(c2)OCO3)Sc2nc3ccccc3n21 (configuration not stated) 11.4%
CCCCN(CCCC)Cc1ccc(N)cc1 3.2%
COc1ccccc1OCc1nc(C#N)c(N2CCC(C(N)=O)CC2)o1 6.04%
COc1nc(Nc2ccc(-c3nc4ccccc4o3)cc2)nc(N2CCOCC2)n1 9.06%
O=C(C1CCN(S(=O)(=O)c2cccc3cccnc23)CC1)N1CCc2ccccc21 2.25%
CCCCn1c(SCC(=O)N2CCCCC2)nc2cc(S(N)(=O)=O)ccc21 17.2%
C=CCNc1nc(NCCN2CCOCC2)nc(OC)n1 7.44%
COC(=O)c1c(NC(=O)CC2SCC(C(=O)OC)NC2=O)sc2c1CCCC2 (configuration not stated) -6.67%
Cc1onc(-c2ccccc2)c1C(=O)Nc1nc(-c2ccc(F)c(F)c2)cs1 13.4%
CN(C)S(=O)(=O)N1CCN(CC(O)COc2ccc(C(=O)c3ccccc3)cc2)CC1 (configuration not stated) 10.5%
CCOC(=O)N1CCN(Cc2nc3c(c(=O)n(C)c(=O)n3C)n2Cc2cccc3ccccc23)CC1 7.1%
Nc1c(S(=O)(=O)c2cccs2)c2nc3ccccc3nc2n1/N=C/c1cccc(O)c1 13.6%
O=C(NCc1ccco1)C1CCCN(S(=O)(=O)c2ccc(-n3cnnn3)cc2)C1 (configuration not stated) 12%
CC(=O)OCP(C)(=O)COC(C)=O 5.43%
CCN(CC)CCOC(=O)c1ccc(N=CC2=C(O)CC(C)(C)CC2=O)cc1 4.23%
Cc1c(N2C(=O)C(C)SC23C(=O)Nc2ccccc23)c(=O)n(-c2ccccc2)n1C (configuration not stated) 4.85%
COc1ccc(C)cc1NC(=O)C1CCCN1S(=O)(=O)c1ccc2c(c1)CCC(=O)N2 (configuration not stated) 12%
CCN(CC)c1ccc(NC(=O)c2ccco2)c(C)c1 15.3%
CCc1ccc2[nH]c(=O)c(CN(CCN(C)C)C(=O)Nc3ccccc3OC)cc2c1 -7.1%
CCOC(=O)C1CCN(C(=O)CN(C)S(=O)(=O)c2cc(C)ccc2OC)CC1 -35.9%
CCC12CC3CC(C1)CC(C(=O)Nc1nn[nH]n1)(C3)C2 11.3%
CCN1C(=O)c2cccc3c(S(=O)(=O)Nc4c(C)n(C)n(-c5ccccc5)c4=O)ccc1c23 -6.68%
COC(=O)C1=C(C)NC(=O)CC1c1cccc(OC)c1OC (configuration not stated) -0.77%
Cn1c(SCC(=O)Nc2ccc3c(c2)oc2ccccc23)nnc1-c1ccccc1 -0.68%
CCCC(=O)C1=C(c2ccccc2)C(C#N)(C#N)C(C#N)=C1N 12%
Cc1ccc(N(CC(=O)Nc2ccc(S(=O)(=O)N3CCOCC3)cc2)S(C)(=O)=O)cc1C 5.91%
CCOC(=O)CSc1nc2c(c(=O)[nH]c(=O)n2C)n1CCc1ccccc1 12%
CC(=O)NC12CC3CC(C1)CC(C(=O)OCC(=O)Nc1ncc(Cl)c(C)c1Cl)(C3)C2 3.56%
O=C1c2ccccc2S(=O)(=O)N1CC(O)COc1ccc(Cl)cc1 (configuration not stated) 5.66%
CCCCCC(=O)Nc1ccc(N2CCN(S(C)(=O)=O)CC2)cc1 8.48%
CCn1cc(C(=O)NCc2ccco2)c(=O)c2cc(S(=O)(=O)N3CCC(C)CC3)ccc21 2.74%
COC(=O)CSc1nc2c(c(=O)n(C)c(=O)n2C)n1CCCc1ccccc1 4.4%
CCN1C(=O)c2cccc3c(S(=O)(=O)NCCCN4CCOCC4)ccc1c23 8.51%
Cc1cc(NC(=O)COc2cccc(C)c2C)no1 11.1%
Cn1c(SCC(N)=O)nnc1C1CCN(C(=O)NCc2ccccc2)CC1 11.9%
CCOC(=O)c1ccc(-c2n[nH]c(=O)c3ccccc23)cc1 -0.81%
Cc1ccc2c(c1)N(CC(=O)NCc1cccs1)C(=O)CO2 7.47%
O=C(OCN1C(=O)c2ccccc2C1=O)c1cccs1 8.67%
O=C(NCCCc1ccccc1)C1CCN(c2nnc(-n3cccc3)s2)CC1 1.14%
Cn1c(=O)c2cc(S(=O)(=O)N3CCN(c4cccc(C(F)(F)F)c4)CC3)ccc2n(C)c1=O 3.54%
CCn1c(COc2cccc(C)c2)nnc1SCC(=O)Nc1cccc(C(=O)O)c1 7.81%
O=C(CCS(=O)(=O)Cc1ccccc1)N1CCN(Cc2ccccc2)CC1 -7.91%
Cc1cc(Nc2cccc(Cl)c2)n2ncnc2n1 -9.28%
COc1ccc(C(=O)NC2(C(F)(F)F)N=C3SCCN3C2=O)cc1 (configuration not stated) 96.1%
CCOC(=O)N1CCC(n2c(=S)[nH]c3cc(OC)c(OC)cc3c2=O)CC1 -14.3%
COc1cc2c(cc1OC)CN(C(=O)Cc1ccc(OC)c(S(=O)(=O)N3CCOCC3)c1)CC2 1.37%
CCOc1cc(C#N)c(NC(=O)c2ccco2)cc1OCC 7.92%
Cn1nc(-c2ccc(C(=O)Nc3cccnc3)cc2)c2ccccc2c1=O 13.4%
Cc1ccnc(NC(=O)Nc2cccc(F)c2)c1 -13.1%
O=c1c2cc(N3CCOCC3)ccc2[nH]c(=S)n1CCCN1CCCCC1 7.14%
COCCn1nnnc1C(c1ccc(OC)cc1OC)N1CCN(c2ccccc2)CC1 (configuration not stated) 7.1%
COCCN(CCOC)C(=O)c1c[nH]c2ccc(S(=O)(=O)N(C)c3ccc(F)cc3)cc2c1=O -2.71%
C/C=C/c1ccc(OCCCCN2C(=O)NC(C)(C)C2=O)c(OC)c1 0.22%
CCOC(=O)c1cc2c(=O)n3cccc(C)c3nc2n(Cc2ccco2)c1=NC(=O)c1cccnc1 12.3%
CCC(C)NC(=O)CN(c1ccc(OC)cc1)S(=O)(=O)c1ccc(NC(C)=O)cc1 (configuration not stated) -3.53%
